Data on 64 compounds can be found in PubChem BioAssay AID1626 (SRMLSC, 2009).

SMILES strings stand for the structures. Hit rate of the full screen: of about 220,000 compounds, about 2,000 (0.91%) were called active. About 2% were inconclusive and are not listed. Only a sample is shown. Measured potencies and affinities stand elsewhere. A number with no mark means an inactive call. Cut-off read from the data, not from the text of the source: inconclusive = inhibition above about 80% without an active follow-up result; inactive = below that; test concentration not stated here.

This assay in a line: M. tuberculosis H37Rv growth inhibitors, H37Rv strain (AID 1626).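 Note: bacteria incubated seven days before Alamar blue readout; 0% = bacteria only wells and 100% = bacteria with antibiotic wells.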 The settings on record: active compounds read high, concentration not given here.
Regarding `CCCCCC(=O)N/N=C(\C)c1ccc(N2CCCCC2)cc1`, the inhibition was -2.51%.
Consider `CCOc1ccc2cc(C3CC(c4ccco4)=NN3S(C)(=O)=O)c(=O)[nH]c2c1` (centres undefined), for which the inhibition was 0.83%.
Take `COc1ccccc1OCCSc1nc2ccccc2n1CCO`: the inhibition is -6.33%.
Turning to `O=C1CC(NCc2ccc(F)cc2)C(=O)N1c1ccccc1` (centres undefined), the inhibition was -1.25%.
On to `CCOC(=O)N1CCN(C(=O)C2CCN(S(=O)(=O)c3ccc(C)cc3)CC2)CC1`, for which the inhibition is -7.16%.
As for `COc1ccccc1-n1c(SCC(=O)N2CCOCC2)nc(O)c(Cc2ccccc2)c1=O`, the inhibition is -3.87%.
The result for `C[C@@H]1C=C[C@](Cc2ccccc2)(C(=O)NCC2CC2)N1C(=O)c1ccccc1` reads -23%; that for `COc1ccccc1CC(=O)Nc1cc2oc3ccccc3c2cc1OC`, -9.4%.
For `COc1cc2c(cc1NC(=O)COc1ccccc1OC)oc1ccccc12`, the inhibition is 0.28%.
Then `COc1cc2c(cc1NC(=O)c1ccc3c(c1)OCO3)oc1ccccc12`, with -1.46%; and `COc1ccccc1NC(=S)NCc1ccc2c(c1)OCO2`, with 7.62%; and `O=C(CN(C(=O)Cn1nnc(-c2ccc(F)cc2)n1)C1CCCC1)NC1CCCC1`, with 0.92%.
For `O=[N+]([O-])c1ccc(N2CCN(C(=S)c3cccc([N+](=O)[O-])c3)CC2)cc1`, the inhibition is 1.74%.
For `CCN(C1CCCCC1)S(=O)(=O)c1ccc(C(=O)O)cc1`, the inhibition is -11.6%.
The result for `CCO[C@H]1OC(C(=O)N2CCOCC2)=C[C@@H](c2ccccc2)[C@@H]1CCCO` reads 0.78%; that for `Cc1ccccc1OCCn1cc(C(=O)C(=O)N2CCOCC2)c2ccccc21`, 5.53%.
Consider `O=C(CO/N=C/c1ccccc1Cl)N1CCCc2ccccc21`, for which the inhibition is 4.05%.
Regarding `COc1ccccc1N1CCN(C(=O)C(Sc2ccccc2)c2ccccc2)CC1` (centres undefined), the inhibition is -2.82%.
`CCC(=O)NNC(=O)c1cc(COc2cc(Cl)cc(Cl)c2)on1`: the inhibition was 13.9%.
Regarding `CC(C)NC(=O)NNC(=O)c1cc(COc2cc(Cl)cc(Cl)c2)on1`, the inhibition was -6.1%.
The result for `CCOC(=O)c1sc(-c2ccc(C(F)(F)F)cc2)nc1O` reads -1.38%; that for `CCOC(=O)c1csc(COc2ccccc2Cl)n1`, -4.66%; that for `CCOC(=O)c1csc(NC(=O)COc2ccc(Cl)cc2Cl)n1`, -7.94%.
On to `Cc1onc(C(=O)NN)c1-c1csc(COc2ccc(Cl)cc2)n1`, for which the inhibition was -10.6%.
In the case of `Cc1nc(-c2cc(-c3nc(-c4ccc(C(F)(F)F)cc4)no3)no2)cs1`, the inhibition was 7.08%.
In the case of `CC(=O)c1csc(COc2ccc(Cl)cc2)n1`, the inhibition was -4.98%.
`O=C(/C=C/c1ccccc1[N+](=O)[O-])N1CCN(c2ccccc2F)CC1`: the inhibition is 4.82%.
With `O=C(O)c1ccc(S(=O)(=O)N2CCC(c3nc(-c4ccccc4Cl)no3)CC2)cc1`, the inhibition was -8.76%.
Take `O=C(COC(=O)/C=C/c1ccc(Br)o1)Nc1ccccc1F`: the inhibition was 8.52%.
As to `Cc1ccc(C2=NC(=O)/C(=C/c3cc(O)c(O)c(Br)c3)S2)cc1`, the inhibition is -2.49%.
Regarding `Cn1ncc2c(NCc3cccc(C(F)(F)F)c3)c(C(=O)O)cnc21`, the inhibition is -1.6%.
As to `CCN(CC)C1CCN(C(=O)CCc2nnc(CCCCc3ccccc3)o2)C1` (centres undefined), the inhibition is -6.99%.
As to `Cc1csc2c(N3CCN(C(=O)c4ccc(C(C)(C)C)cc4)CC3)ncnc12`, the inhibition is 5.47%.
Take `CCCC(=O)Nc1cc(-c2nn(C)c(=O)c3ccccc23)ccc1N1CCOCC1`: the inhibition is -6.76%.
On to `CCCn1c(N)c(C(=O)CN2CCc3ccccc3C2)c(=O)n(C)c1=O`, for which the inhibition was 0.315%.
In the case of `CC(=O)Nc1ccc(OCC(O)Cn2c(C)nc3ccccc32)cc1` (centres undefined), the inhibition is 5.23%.
`O=C(OC1CCCCC1=O)c1cc(Cl)ccc1[N+](=O)[O-]` (centres undefined): the inhibition was -3.33%.
As to `Cc1ccc(NC2(c3nnnn3-c3c(C)cccc3C)CCCCC2)cc1`, the inhibition is 16.4%.
Regarding `CC(=O)c1csc(COc2ccccc2)n1`, the inhibition is -10.3%.
As to `CCOC(=O)c1csc(COc2ccc(OC)cc2)n1`, the inhibition is -4.8%.
For `Cc1cccc2nc(CSc3nnc(N)s3)cn12`, the inhibition is 0.64%.
Take `Cc1ccc(C(=O)N/C(=C/c2ccc(-c3ccc(Br)cc3)o2)C(=O)NC2CCS(=O)(=O)C2)cc1` (centres undefined): the inhibition is 2.02%.
Consider `CCNc1ccc(C(=O)OCC)cc1NC(=O)c1cc(S(=O)(=O)N2CCOCC2)ccc1C`, for which the inhibition was 0.89%.
On to `O=C(CN1CC(=O)Oc2ccccc21)NCc1ccco1`, for which the inhibition is 0.53%.
As to `CCc1cc(-c2n[nH]c(C)c2-c2nc(C)cs2)c(O)cc1OC`, the inhibition was 4.46%.
As to `Cc1nn(Cc2ccccc2)c(Cl)c1C(=O)NC1CCCc2ccccc21` (centres undefined), the inhibition was 12.6%.
Consider `CCCNC(=O)C1CC(=O)N(c2ccc(OCC(=O)Nc3cc(C)cc(C)c3)cc2)C1` (centres undefined), for which the inhibition was -2.31%.
`O=[N+]([O-])/C=C/c1c(OCc2ccccc2)ccc2ccccc12`: the inhibition is 42%.
Turning to `CCOC(=O)COc1ccccc1/C=C\[N+](=O)[O-]`, the inhibition is 11.3%.
Turning to `O=C(CSc1nnc(Cc2cc(=O)[nH]c(=O)[nH]2)n1-c1ccc(Cl)cc1)NC1CCCC1`, the inhibition is -1.17%.
Then `COc1ccc(OC)c(C2C=C(c3ccc(C)c(C)c3)Nc3nnnn32)c1` (centres undefined), with 6.69%.
Consider `COc1cccc(C2=CC(c3ccc(OC)c(OC)c3OC)n3nnnc3N2)c1` (centres undefined), for which the inhibition is -9.14%.
Take `COc1ccc(C(=O)N(C)C2CCN(C)CC2)cc1S(=O)(=O)Nc1cc(Cl)ccc1Cl`: the inhibition is -15.1%.
With `Cc1nc(=S)c2c([nH]1)-c1ccccc1CC21CCCCC1`, the inhibition was 6.17%.
With `Cn1c(/C=N/O)nc2ccccc21`, the inhibition was -6.75%.
With `Cc1ccc(C(=O)N/N=C/c2nc3ccccc3n2C)cc1`, the inhibition is 62.7%.
With `Cc1ccc2cc(/C=N/NC(=O)c3ccccc3[N+](=O)[O-])c(Cl)nc2c1`, the inhibition is -0.86%.
Then `Cc1nn(CC(=O)Nc2ccccn2)c(C)c1[N+](=O)[O-]`, with -1.31%; and `CCOc1ccc(/C=C2/Sc3ccc(C(=O)N4CCN(C(=O)c5ccco5)CC4)cc3N(C)C2=O)cc1OC`, with -1.76%.
`CN1C(=O)/C(=C/c2ccccc2Cl)Sc2ccc(C(=O)NCc3cccnc3)cc21`: the inhibition was 34.2%.
With `COc1cccc(C(=O)NCc2cccnc2)c1`, the inhibition was -9.43%.
`Cc1ccc(NC(=O)COc2ccc(/C=C3/SC(=Nc4ccccc4)N(Cc4cccnc4)C3=O)cc2)cc1`: the inhibition was 2.56%.
Consider `CCOc1cc(/C=C2/SC(=Nc3ccccc3)N(Cc3cccnc3)C2=O)ccc1OCC#N`, for which the inhibition is -1.44%.
On to `COc1ccc(C(=O)NCc2cccnc2)cc1OC`, for which the inhibition is -4.7%.

The inhibition is the drop in the measured response relative to a control, in per cent.
